Assay outcomes (PubChem)
Only some compounds are listed: those with a hit (about 1.2% of all), similar ones and a draw of the others.
ugtP null kill: growth inhibition of ugtP-null S. aureus, primary screen, RN4220 ugtP deletion, OD600; 16 h; growth inhibition, % (concentration not given with the values); hit rate 0.54% among 330,000; AID 1259309, 2017; in the data active means growth inhibition above about 68%
BH1578 lux ind: inducers of Vibrio cholerae quorum light production without autoinducers, primary screen, BH1578 luxS cqsA deficient, single point | hit rate 0.16% among 350,000 | activation, % at 18.7 µM | V. cholerae BH1578 lux reporter, luminescence, 6 h; in the data active means activation mostly above about 9.7%, no sharp cut-off; inconclusive means no clear call, values can overlap the other calls; inactive means mostly below about 3.7%
Mtb betalactam: beta-lactam sensitization of Mtb H37Rv, H37Rv; M. tuberculosis H37Rv growth with meropenem, percent inhibition; inhibition, % at 25 µM; hit rate 0.27% among 330,000; call rule not given here;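 further: growth measured after seven days incubation then overnight dye step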
PfHsp40 yeast: rescue of yeast from PfHsp40 toxicity, primary screen, S. cerevisiae, ATP luminescence | S. cerevisiae expressing PfHsp40, growth rescue | growth rescue, % at 12.5 µM | hit rate 0.68% among 340,000; in the data active means growth rescue above about 28%, passing the limit was not always enough; inconclusive means no clear call, values can overlap the other calls;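 further: yeast W303a lacking pdr1 and pdr3 grown in galactose medium; growth measured after three days at 30 °C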
Sa RN4220 lethal: growth inhibition of S. aureus RN4220, primary screen, OD600; 16 h; inhibition, % (concentration not given with the values); hit rate 0.33% among 330,000; AID 1259311, 2017; in the data active means inhibition above about 85%
Numbers stand for hits; i = inactive; ? = inconclusive; nt = no result given.

SMILES	ugtP null kill	BH1578 lux ind	Mtb betalactam	PfHsp40 yeast	Sa RN4220 lethal
COC(=O)C1=C(C(=O)OC)C2N(C)c3ccccc3[C@@]23CC(C(=O)OC)N(C(=O)COCc2ccccc2)C3=N1 (stereo partly specified)	i	nt	nt	nt	i
COc1cc(C=NO)cc(Cl)c1OC	i	nt	nt	nt	i
Cc1ccc2nc(C)cc(C(=O)NN=Cc3ccncc3)c2c1	i	nt	nt	nt	i
CCCOc1ccc(C2C(C(=O)c3cc4ccccc4o3)=C(O)C(=O)N2c2cc(C)on2)cc1OC (stereo unspecified)	100.2	i	i	i	99.2
CCCC(CN1CCCC1CN1C(N)=NCC1Cc1ccccc1)N1CC(Cc2ccccc2)N(CCCC2CCCC2)C1=N (stereo unspecified)	101	nt	nt	nt	101
CC1CCCCC1NC(=O)/C(C#N)=C/c1ccccc1F (stereo unspecified)	i	i	i	111	i
CCOC(=O)C1CCN(c2c(C(=O)c3ccccc3)cnc3ccc(CC)cc23)CC1	94	i	i	i	i
c1ccc(CC2CNCCN2CCCCC2CCCCC2)cc1 (stereo unspecified)	i	nt	nt	nt	i
Cc1cc(C)nc(SCc2ccc(C(=O)N/N=C/c3cccc(O)c3O)cc2)n1	nt	i	i	126	nt
CCOC1OC(C(=O)NCc2nc3ccccc3[nH]2)=CC(c2ccc(Br)cc2)C1CCCO (stereo unspecified)	i	nt	nt	nt	i
COc1cccc(CSc2nnc(C(F)(F)F)n2Cc2ccc(F)cc2)c1	i	i	i	i	i
CC(=O)N1CCN(c2ccc(NC(=S)NC(=O)c3ccccc3)cc2)CC1	93	i	i	i	i
COc1cc(Cl)c(C)cc1NC(=O)CSc1cc(Cl)ccc1Cl	95.2	i	i	i	i
O=c1[nH]c(=O)n(Cc2ccccc2)c2nc(-c3ccco3)cc(C(F)(F)F)c12	i	27	i	i	i
N#Cc1c(-c2ccc(Cl)cc2)n(O)c2ccccc12	nt	i	nt	284.2	nt
COc1ccc(OC)c(NC(=O)C2=C(C)NC(=O)NC2c2cccs2)c1 (stereo unspecified)	i	i	i	i	i
COC(/C(=N/O)c1ccc(Cl)cc1)c1ccccc1 (stereo unspecified)	nt	i	i	122	nt
CCCOc1c(Br)cc(C=NO)cc1OC	86	nt	nt	nt	i
CCOc1ccc(Oc2cc(NC(=O)c3ccco3)cc([N+](=O)[O-])c2)cc1	i	i	i	i	i
O=C(CC(=O)NN=Cc1ccc([N+](=O)[O-])cc1)NCCc1ccccc1	i	nt	nt	nt	i
Cc1ccc(C)c(NC(=O)c2ccccc2O)c1	i	i	i	i	i
COc1c(F)c(F)cc2c(=O)c(C(=O)O)cn(C3CC3)c12	i	i	i	i	i
Cc1cc(C)nc(SCc2ccc(C(=O)NN=Cc3cccc(O)c3O)cc2)n1	i	nt	nt	nt	i
O=C(O)CCCC=CCC1C(O)CC(O)C1C=CC(O)COc1cccc(Cl)c1 (stereo unspecified)	i	nt	nt	nt	i
O=c1c(Cl)c(Cl)cnn1Cc1nnc(-c2ccc(Cl)cc2)o1	i	i	nt	236	i
SMILES	ugtP null kill	BH1578 lux ind	Mtb betalactam	PfHsp40 yeast	Sa RN4220 lethal
COc1cc([N+](=O)[O-])cc(/C=N/NC(=O)C(O)(c2ccccc2)c2ccccc2)c1O	nt	i	i	30.0	nt
O=C(Nc1cccnc1)c1ccc(COc2ccccc2Br)o1	i	i	i	i	i
Clc1ccc2[nH]c3c(c2c1)CCc1cn[nH]c1-3	i	i	i	i	98.3
CC(C)/C=C(/C(=O)c1ccc(Cl)cc1Cl)n1cncn1	i	i	i	399	i
Cc1cc(C)n(/N=C/c2cc([N+](=O)[O-])ccc2O)c(=O)c1	nt	i	i	i	nt
CC(=O)OCC1=C(C(=O)O)N2C(=O)C(NC(=O)COc3ccc(F)cc3)C2SC1 (stereo unspecified)	101	i	nt	i	100
CC1NC(=S)N(C2CCCCC2)C1=O (stereo unspecified)	i	i	i	i	i
CCOC(=O)C1C2COc3ccccc3C2N2C(=O)N(c3cccc(Cl)c3)C(=O)[C@]12C (stereo partly specified)	i	nt	nt	nt	i
COc1ccc2c(c1)c1nnc(SC)nc1n2C	i	nt	i	59	i
Cn1ncc(C#N)c1N=CN(Cc1ccccc1)Cc1ccccc1	99.8	nt	nt	nt	101.1
CC(NC(=O)c1[nH]cnc1C(=O)Nc1ccc(Cl)cc1)C(=O)OC(C)(C)C (stereo unspecified)	i	nt	nt	nt	i
CCOC(=O)c1cccc2c1-c1ccccc1C2=NO	88	nt	nt	nt	i
C=CCC(CC(=O)N(CCO)Cc1ccccc1)C(=O)NC(COC(=O)C(CC=C)Cc1ccc(F)cc1)c1ccccc1 (stereo unspecified)	i	nt	nt	nt	i
CC(=O)CC1c2ccccc2S(=O)(=O)N1c1ccccc1 (stereo unspecified)	i	nt	nt	nt	i
Cc1ccc(SC/C(O)=C(\C#N)c2nc3ccccc3s2)cc1	nt	i	i	i	nt
COc1cc(C=NNc2ccc(S(N)(=O)=O)cc2[N+](=O)[O-])cc(OC)c1O	i	nt	nt	nt	i
COc1ccc(C(=O)NN=Cc2ccc(OC)c(COc3ccccc3Br)c2)c(OC)c1	i	nt	nt	nt	i
Cc1cccc(C(=O)NC(=S)Nc2ccc(N3CCOCC3)cc2)c1	87	i	i	i	i
CCC(C)NC(=O)C(=Cc1ccco1)c1ccccc1 (stereo unspecified)	i	nt	nt	nt	i
O=C(O)c1ccc(NN=Cc2c(F)cccc2Cl)cc1	i	nt	nt	nt	i
